Data: PubChem BioAssay AID1159580 (chemical genetic matrix, 2015)
About 2,000 (36%) of roughly 5,500 compounds were called active. Another 18% or so got no clear call; they are omitted. Cut-off read from the data, not from the text of the source: active = normalized growth mostly below about 0.91 (no sharp cut-off); inconclusive = no clear call, values can overlap the other calls; inactive = mostly above about 0.92. This is one part of the list.

Assay: chemical genetic growth profiling, strain panel (AID 1159580);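 note: tested at 20 µM; growth read once vehicle control cultures reached saturation at 30 °C; 1 = growth at the plate median or of vehicle wells; lower values mean less growth of the strain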
Conditions: S. cerevisiae deletion strains, growth OD

Measured: normalized growth

O=C(O)c1cc(=O)c2ccc(Cl)cc2[nH]1
inactive: locus YAL013W, strain DEP1, active compounds read low 1.01 | locus YAL021C, strain ccr4, active compounds read low 1 | locus YAL026C, strain drs2, active compounds read low 1.03 | locus YAL030W, strain snc1, active compounds read low 1.01 | locus YAL040C, strain CLN3, active compounds read low 1.01 | locus YBL061C, strain skt5, active compounds read low 1.02 | locus YBR009C, strain hhf1, active compounds read low 1.01 | locus YBR021W, strain FUR4, active compounds read low 1.01 | locus YBR023C, strain chs3, active compounds read low 1.02 | locus YBR171W, strain sec66, active compounds read low 1.03 | locus YBR229C, strain ROT2, active compounds read low 1.02 | locus YBR231C, strain swc5, active compounds read low 1.02 | locus YBR279W, strain paf1, active compounds read low 1.01 | locus YCL011C, strain gbp2, active compounds read low 1.02 | locus YCL016C, strain dcc1, active compounds read low 1.04 | locus YCL029C, strain bik1, active compounds read low 0.998 | locus YCL061C, strain MRC1 (second series), active compounds read low 1.01 | locus YCL061C, strain MRC1, active compounds read low 1.01 | locus YCL069W, strain vba3, active compounds read low 1.01 | locus YCR088W, strain abp1, active compounds read low 1.01 | locus YDL005C, strain med2, active compounds read low 1.02 | locus YDL035C, strain GPR1, active compounds read low 1.02 | locus YDL040C, strain nat1, active compounds read low 1.01 | locus YDL074C, strain BRE1, active compounds read low 1.06 | locus YDL101C, strain DUN1, active compounds read low 1.01 | locus YDL134C, strain PPH21, active compounds read low 1.01 | locus YDL185W, strain tfp1, active compounds read low 0.988 | locus YDL192W, strain arf1, active compounds read low 0.993 | locus YDR001C, strain nth1, active compounds read low 1.01 | locus YDR069C, strain doa4, active compounds read low 0.999 | locus YDR101C, strain arx1, active compounds read low 0.999 | locus YDR137W, strain rgp1, active compounds read low 1.01 | locus YDR150W, strain NUM1, active compounds read low 1.01 | locus YDR159W, strain sac3, active compounds read low 0.998 | locus YDR162C, strain NBP2, active compounds read low 1.01 | locus YDR195W, strain ref2 1 | locus YDR297W, strain sur2, active compounds read low 1.02 | locus YDR318W, strain mcm21, active compounds read low 0.989 | locus YDR334W, strain swr1, active compounds read low 1.01 | locus YDR335W, strain msn5, active compounds read low 1.03 | locus YDR363W, strain ESC2, active compounds read low 1.03 | locus YDR388W, active compounds read low 0.999 | locus YDR392W, strain spt3, active compounds read low 1.07 | locus YDR502C, strain sam2, active compounds read low 1.01 | locus YEL003W, strain gim4, active compounds read low 1.02 | locus YEL037C, strain rad23, active compounds read low 1.02 | locus YEL061C, strain CIN8 (second series), active compounds read low 1.01 | locus YEL061C, strain CIN8, active compounds read low 1.01 | locus YER002W, strain NOP16, active compounds read low 1.03 | locus YER015W, strain faa2, active compounds read low 1.02 | locus YER016W, strain bim1, active compounds read low 1.04 | locus YER110C, active compounds read low 0.99 | locus YER111C, strain swi4, active compounds read low 1.01 | locus YER155C, strain BEM2 (second series), active compounds read low 1.02 | locus YER155C, strain BEM2, active compounds read low 1.01 | locus YER167W, strain BCK2, active compounds read low 0.995 | locus YFR010W, strain ubp6, active compounds read low 0.986 | locus YGL078C, strain dbp3, active compounds read low 1 | locus YGL086W, strain mad1, active compounds read low 1 | locus YGL167C, strain pmr1, active compounds read low 1.01 | locus YGL173C, strain kem1, active compounds read low 1.02 | locus YGL227W, strain vid30, active compounds read low 1.04 | locus YGL240W, strain doc1, active compounds read low 1.01 | locus YGL248W, strain PDE1, active compounds read low 1.03 | locus YGL253W, strain hxk2, active compounds read low 1.02 | locus YGR078C, strain PAC10, active compounds read low 1.03 | locus YGR135W, strain pre9, active compounds read low 0.976 | locus YGR252W, strain gcn5, active compounds read low 0.992 | locus YHR013C, strain ard1, active compounds read low 1.04 | locus YHR027C, strain rpn1, active compounds read low 0.994 | locus YHR030C, strain SLT2, active compounds read low 1.01 | locus YHR079C, strain IRE1 (second series), active compounds read low 0.99 | locus YHR094C, strain hxt1, active compounds read low 0.992 | locus YHR129C, strain ARP1, active compounds read low 1.02 | locus YHR142W, strain chs7, active compounds read low 1.04 | locus YHR200W, strain rpn10, active compounds read low 0.992 | locus YIL066C, strain RNR3, active compounds read low 1.03 | locus YIL073C, strain SPO22, active compounds read low 0.979 | locus YIL125W, strain kgd1, active compounds read low 0.994 | locus YIR030C, strain dcg1, active compounds read low 0.995 | locus YJL092W, strain hpr5, active compounds read low 1.02 | locus YJL095W, strain BCK1 (second series), active compounds read low 1.03 | locus YJL095W, strain BCK1, active compounds read low 1.04 | locus YJL115W, strain asf1, active compounds read low 1.01 | locus YJL129C, strain trk1, active compounds read low 1.03 | locus YJL134W, strain LCB3, active compounds read low 1.01 | locus YJL154C, strain vps35, active compounds read low 1.01 | locus YJL164C, strain tpk1, active compounds read low 1.01 | locus YJL166W, strain qcr8, active compounds read low 1.02 | locus YJL168C, strain set2, active compounds read low 0.992 | locus YJL187C, strain SWE1 (second series), active compounds read low 1.04 | locus YJL187C, strain SWE1, active compounds read low 1.02
